# CF NFkB inh: inhibitors of cystic fibrosis induced NF-kB; KKLEB NF-kB-GFP reporter, PAF-induced, GFP fluorescence overnight; inhibition, % at 5 µM; 0.86% of 360,000 active; AID 588850;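 active means at least 50% inhibition at 5 µM, scaled per plate between neutral and stimulator controls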;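 further: PAF is a Pseudomonas aeruginosa culture filtrate used as stimulus; plate controls were PAF-stimulated DMSO wells for no effect and unstimulated DMSO wells for full effect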
# MITF TRPM1 inh: MITF TRPM1 promoter inhibition in SK-MEL-5 cells | 0.83% of 330,000 active | AID 488899 | inhibition, % at 12.5 µM | SK-MEL-5 TRPM1 promoter luciferase, 24 h;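 active means mean inhibition across replicates of 60% or more, whatever share of single replicates reaches that level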
# HIF-2a block: HIF-2a inhibition; 786-0 RCC cells HIF-2a reporter, luciferase luminescence, overnight; inhibition, % at 18.8 µM; 0.72% of 360,000 active; AID 624352;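 active means inhibition of the luminescence signal of 40% or more relative to plate controls, in a single-dose primary screen at 18.75 µM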
# KKLEB tox: CF airway cell cytotoxicity counter-screen; KKLEB CF airway cells viability, ATPlite luminescence, overnight; stronger effect = lower value; cells stimulated with P. aeruginosa culture filtrate; activity change (cytotoxicity), % at 5 µM; 0.36% of 360,000 active;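 active means corrected activity change at or below -50% at 5 µM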
# Shn3 3UTR inh: inhibitors of Schnurri-3 3'UTR reporter in osteoblasts | AID 588674 | inhibition, % at 12.5 µM | Clone20 osteoblast Shn3 3'UTR firefly luciferase, 24 h | 0.52% of 360,000 active;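 active means mean inhibition of at least 75% with every replicate also reaching 75%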;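 further: 0% = median of neutral control wells and 100% = pilot-screen positive control compound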
# Peg3 promoter: reduces Peg3 promoter-driven luciferase expression in HeLa. HeLa PEG-Prom luciferase reporter, luminescence, overnight. inhibition, % at 20 µM. 1.7% of 360,000 active. AID 588405;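 active means inhibition of at least 50% at 20 µM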
# Numbers without * were called inactive; nt = not tested or not shown; ! = not active in a repeat. Sampled rows, rich in hits. Any-hit rate of the full collection: about 2.8%.
SMILES,CF NFkB inh,MITF TRPM1 inh,HIF-2a block,KKLEB tox,Shn3 3UTR inh,Peg3 promoter
Cc1onc(-c2ccccc2)c1CNS(=O)(=O)c1ccccc1[N+](=O)[O-],17,0,13,3,2,-3
O=C(c1ccc(F)cc1F)N1CCN(c2n[nH]c(=O)[nH]c2=O)CC1,-8,3,-1,4,-16,1
O=C1C=C(Nc2ccccc2O)c2ccccc2C1=O,64*,100*,-10,-64*,25,28
CCCSc1cc(N2CCOCC2)nc(-c2ccccc2Cl)n1,2,6,14,-6,15,15
O=C(Nc1cccnc1)c1cccc(S(=O)(=O)N2CCc3ccccc32)c1,6,18,30,3,24,29
CC[n+]1c(/C=C2\Sc3ccccc3N2C)ccc2cccc(C)c21,-248,104*,79*,-18,89*,114*
CCC(=O)N(C)C[C@@H]1Oc2ncc(Br)cc2C(=O)N([C@@H](C)CO)C[C@H]1C,14,nt,9,-8,-15,-3
O=C1c2c(O)ccc(O)c2C(=O)c2c(NCCNCCO)ccc(NCCNCCO)c21,82*!,95*,63*,-21,93*,100*
O=C(c1ccc(=O)[nH]n1)N1CCN(S(=O)(=O)c2ccc(C(F)(F)F)cc2)CC1,15,-10,2,-12,-2,-20
O=C(O)c1cccc(NS(=O)(=O)c2cccc3nsnc23)c1,-2,0,10,-3,-4,8
COc1ccccc1/C=C/C(=O)c1cc(Br)ccc1OC(=O)c1ccco1,11,34,87*,-15,-11,19
Cn1c(N)c(C(=O)COC(=O)c2ccccc2C(=O)c2ccccc2)c(=O)n(C)c1=O,-4,nt,15,3,17,7
COc1ccc(OC)c(CN2CCN(C(=O)c3ccc(S(=O)(=O)Nc4ccccc4F)cc3)CC2)c1,-1,6,22,-8,27,11
COC1(OC)N=C(N)C2(C#N)C(c3ccc(F)cc3)C12C#N (stereo not drawn),-1,-13,12,10,1,3
O=C(O)CCCN1C(=O)/C(=C\C(Cl)=C\c2ccccc2)SC1=S,-27,66*,94*,-13,6,108*
Cc1cc(C)c(S(=O)(=O)Nc2ccc(O)cc2)c(C)c1,-6,5,21,5,16,18
O=C(CNC(=O)c1cccc(Br)c1)N/N=C/c1cc(Br)cc(Br)c1O,16,-4,15,1,-19,54*
NC1=C(Br)C(=O)c2ccccc2C1=O,14,71*,-44,14,-1,-69
Cc1nc2c(nc1C)C(=O)c1ccccc1C2=O,61*,105*,-5,-13,24,8
Cc1ccc(C(C)C)c(OCc2ccc(C(=O)N/N=C/c3ccc(O)c(O)c3)cc2)c1,-1,28,72*,14,51,-33
CCCN(CCC)CC(O)CN1C(=O)N(CN2C(=O)N(CC(O)CN(CCC)CCC)C(=O)C2(C)C)C(C)(C)C1=O (stereo not drawn),0,-12,13,2,-13,-10
CC(O)CNCCCOc1ccc(Cl)cc1C(C)(C)C (stereo not drawn),10,-10,2,-11,-12,81*
COc1ccc(NC(=O)Nc2ccc3c(c2)OCO3)c(C)c1,-13,-42,-120,24,-47,-182
COCOc1cc(O)c(C(=O)/C=C/c2ccccc2)c(OCOC)c1,40,28,37,-3,-2,95*
COc1ccc(-c2csc(N3CCN(c4cc(C)nc5ccccc45)CC3)n2)cc1OC,24,73*,5,-17,37,100*
SMILES,CF NFkB inh,MITF TRPM1 inh,HIF-2a block,KKLEB tox,Shn3 3UTR inh,Peg3 promoter
CCN1C(=O)[C@@H]2[C@@H](c3ccc(-c4ccc(OC)cc4)cc3)N3CCC[C@@]3(C(=O)OC)[C@@H]2C1=O,-10,0,7,12,10,4
CC(C)(C)NC(=S)N/N=C/c1c(Cl)cccc1Cl,-4,-16,-7,-2,-4,6
O=C(Nc1cc(F)ccc1F)C1CCCN(c2ncnc3c2nc2n3CCCCC2)C1 (stereo not drawn),-24,7,8,-2,-8,52*
COc1cccc(/C=C2\SC(=S)N(CCCC(=O)NC3=NCCS3)C2=O)c1,-14,12,87*,-2,20,29
CC(C)=C1C2CCC1C1C(=O)N(NC(=O)COc3ccc(C(C)(C)C)cc3)C(=O)C21 (stereo not drawn),7,-4,13,-3,34,55*
CN(Cc1ccccc1)C(=O)c1[nH]cnc1C(=O)Nc1ccccc1F,9,nt,-2,2,-14,-1

# Screening results (PubChem BioAssay)
